# Source: PubChem BioAssay AID1159580 (chemical genetic matrix, 2015)
# The campaign covered roughly 5,500 compounds. About 2,000 (36%) were called active. Another 18% or so got no clear call; they are omitted. Some of the results follow. Unmarked numbers belong to inactive results. Cut-off read from the data, not from the text of the source: active = normalized growth mostly below about 0.91 (no sharp cut-off); inconclusive = no clear call, values can overlap the other calls; inactive = mostly above about 0.92.
# Experiment: chemical genetic growth profiling, strain panel (AID 1159580);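 note: tested at 20 µM; growth read once vehicle control cultures reached saturation at 30 °C; 1 = growth at the plate median or of vehicle wells; lower values mean less growth of the strain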
# Conditions: growth OD
compound,measurement,setting,value
Cc1ccc(COc2ccc(C)nc2[N+](=O)[O-])cc1,normalized growth,"S. cerevisiae deletion strains, locus YAL013W, strain DEP1, active compounds read low",0.977
same,normalized growth,"S. cerevisiae deletion strains, locus YBR229C, strain ROT2, active compounds read low",0.932
same,normalized growth,"S. cerevisiae deletion strains, locus YCL061C, strain MRC1, active compounds read low",0.946
same,normalized growth,"S. cerevisiae deletion strains, locus YDL101C, strain DUN1, active compounds read low",0.905
same,normalized growth,"S. cerevisiae deletion strains, locus YDL134C, strain PPH21, active compounds read low",0.902 (active)
same,normalized growth,"S. cerevisiae deletion strains, locus YDR150W, strain NUM1, active compounds read low",0.854
same,normalized growth,"S. cerevisiae deletion strains, locus YEL061C, strain CIN8, active compounds read low",0.922
same,normalized growth,"S. cerevisiae deletion strains, locus YGR078C, strain PAC10, active compounds read low",0.918 (active)
same,normalized growth,"S. cerevisiae deletion strains, locus YGR229C, strain SMI1, active compounds read low",0.958
same,normalized growth,"S. cerevisiae deletion strains, locus YHR030C, strain SLT2, active compounds read low",0.252 (active)
same,normalized growth,"S. cerevisiae deletion strains, locus YHR087W, strain rtc3, active compounds read low",0.959
same,normalized growth,"S. cerevisiae deletion strains, locus YJL187C, strain SWE1, active compounds read low",0.932 (active)
same,normalized growth,"S. cerevisiae deletion strains, locus YJR043C, strain POL32, active compounds read low",0.872 (active)
same,normalized growth,"S. cerevisiae deletion strains, locus YJR075W, strain HOC1, active compounds read low",0.857 (active)
same,normalized growth,"S. cerevisiae deletion strains, locus YLR039C, strain RIC1, active compounds read low",0.57 (active)
same,normalized growth,"S. cerevisiae deletion strains, locus YLR058C, strain SHM2 (second series), active compounds read low",0.954
same,normalized growth,"S. cerevisiae deletion strains, locus YLR085C, strain ARP6, active compounds read low",0.295 (active)
same,normalized growth,"S. cerevisiae deletion strains, locus YLR262C, strain YPT6, active compounds read low",0.593 (active)
same,normalized growth,"S. cerevisiae deletion strains, locus YML094W, strain GIM5, active compounds read low",0.855 (active)
same,normalized growth,"S. cerevisiae deletion strains, locus YMR219W, strain ESC1, active compounds read low",0.939 (active)
same,normalized growth,"S. cerevisiae deletion strains, locus YNL153C, strain GIM3, active compounds read low",0.951
same,normalized growth,"S. cerevisiae deletion strains, locus YNL298W, strain CLA4 (second series), active compounds read low",0.75 (active)
same,normalized growth,"S. cerevisiae deletion strains, locus YNL322C, strain KRE1, active compounds read low",0.972
same,normalized growth,"S. cerevisiae deletion strains, locus YNR030W, strain Alg12, active compounds read low",0.758 (active)
same,normalized growth,"S. cerevisiae deletion strains, locus YOL006C, strain TOP1, active compounds read low",0.593 (active)
same,normalized growth,"S. cerevisiae deletion strains, locus YPL055C, strain LGE1, active compounds read low",0.809
same,normalized growth,"S. cerevisiae deletion strains, locus YPL241C, strain CIN2, active compounds read low",0.71 (active)
same,normalized growth,"S. cerevisiae deletion strains, locus YPR135W, strain CTF4, active compounds read low",0.382 (active)
same,normalized growth,"S. cerevisiae strains, strain wild type, active compounds read low",0.859 (active)
